# Experimental data: PubChem BioAssay (NCATS)
# Records with an inconclusive call do not appear. A call without a number means that no potency is given here. Calls of active or inactive are those of the source. Unless noted, calls come from the whole dose curve; as a rule, active = well fitted curve in the direction sought with a large enough effect; inconclusive = small, poorly fitted or top-dose-only effect, or another doubt; inactive = no such curve, though single readings can be large; an effect the other way counts as inactive or inconclusive.
# Columns and labels:
# [1] = High-throughput drug toxicity screening in the BPDCN cell line Cal-1 (AID 1224825; call rule not given here); conditions: Cal-1 BPDCN cell viability, qHTS; at 45.8 µM (top of the series) unless noted
# In short: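 Exponentially growing Cal-1 cells, 500 per well in phenol red-free RPMI with 10% FBS, were exposed to compounds for 48 h at 37 °C, 5% CO2. Viability was read by CellTiter-Glo luminescence and normalised to DMSO (100%) and 9.2 uM bortezomib (0%).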
# [2] = qHTS assay for measurement of the activity of small molecule inhibitors on Zika virus induced Caspase-3 activity in human iPSC derived neural progenitor cells (hNPCs) (AID 1224857); note: nearly all actives have a fitted effect of over 65% in size
# In short: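 Percent inhibition of virus-induced caspase-3/7 luminescence (Caspase-Glo), scaled between uninfected cells and Zika-infected cells. hNPCs received compound 1 hr before ZIKV at 2 FFU/cell, with 6 hours infection at 37 C.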
# [3] = qHTS assay for measurement of the activity of small molecule inhibitors on Zika virus induced Caspase-3 activity in human astrocytoma cells (AID 1224859)
# In short: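 Luminescent caspase-3/7 read-out (30 min reagent, room temperature) in human SNB-19 cells infected 6 h with ZIKV (2 FFU/cell) after 1 h compound pre-incubation; Data were normalised to uninfected and infected wells.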
# [4] = qHTS Screen of the MIPE 4.0 Collection Against Ewings Sarcoma (RDES) (AID 1259252); note: nearly all actives have a fitted effect of over 35% in size; note: potency is the fitted concentration of half-maximal effect
# In short: (§1)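 Compound titrations go onto adherent log-phase cells 4 h after seeding, incubate 48 h at 37C, then CellTiter-Glo luminescence reports viability relative to DMSO and cell-free controls.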
# [5] = qHTS Screen of the MIPE 4.0 Collection Against Ewings Sarcoma (TC71) (AID 1259253); note: nearly all actives have a fitted effect of over 40% in size; note: potency is the fitted concentration of half-maximal effect
# In short: as §1
# [6] = qHTS Screen of the MIPE 4.0 Collection Against Ewings Sarcoma (EW8) (AID 1259255); note: nearly all actives have a fitted effect of over 35% in size; note: potency is the fitted concentration of half-maximal effect
# In short: as §1
# [7] = qHTS Screen of the MIPE 4.0 Collection Against Ewings Sarcoma (TC32) (AID 1259256); note: nearly all actives have a fitted effect of over 45% in size; note: potency is the fitted concentration of half-maximal effect
# In short: as §1
# [8] = P-glycoprotein substrates identified in KB-8-5-11 adenocarcinoma cell line, qHTS therapeutic library screen (AID 1346987); note: nearly all actives have a fitted effect of over 65% in size; note: potency is the fitted concentration of half-maximal effect
# In short: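 KB-8-5-11, a colchicine-selected P-gp-overexpressing KB-3-1 subline, was grown without colchicine for the assay. Cells were seeded at 500 cells/well, dosed in concentration-response and incubated 72 h at 37 degree C, 5% CO2. Viability was read by CellTiter-Glo luminescence.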
# [9] = NS1 protein of Zika virus - qHTS assay to identify small molecule inhibitors in human HEK 293 cells (AID 1347053); note: nearly all actives have a fitted effect of over 55% in size; note: potency is the fitted concentration of half-maximal effect
# In short: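 HEK 293 cells pretreated with compound for 1 h, then infected with ZIKV MR766 (MOI 0.5) for 24 h at 37 C. NS1 detected by TR-FRET with two anti-NS1 antibodies; normalized to uninfected (0%) and infected (100%) wells.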
# [10] = qHTS of pediatric cancer cell lines to identify multiple opportunities for drug repurposing: Primary screen for TC32 cells (AID 1347089); note: nearly all actives have a fitted effect of over 60% in size
# In short: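 In the primary qHTS, MIPE compounds were tested at 11 concentrations (0.78 nM to 46 µM) and NPC compounds at 8 (0.59 nM to 46 µM) on TC32 cells for 48 h. CellTiter-Glo luminescence gave viability.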
# [11] = qHTS of pediatric cancer cell lines to identify multiple opportunities for drug repurposing: Primary screen for SJ-GBM2 cells (AID 1347091); note: potency is the fitted concentration of half-maximal effect
# In short: (§2)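 Eight- or eleven-point concentration series, 48 h treatment at 37 degrees C in growth media; readout CellTiter-Glo luminescence. Potency and efficacy were taken from the concentration-response curves.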
# [12] = qHTS of pediatric cancer cell lines to identify multiple opportunities for drug repurposing: Primary screen for A673 cells (AID 1347092); note: nearly all actives have a fitted effect of over 45% in size; note: potency is the fitted concentration of half-maximal effect
# In short: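 48 h compound exposure, A673, 500-1,000 cells/well, 37 degrees C/5% CO2. MIPE: 11-point, 0.78 nM-46 µM; NPC: 8-point, 0.59 nM-46 µM (final). Readout CellTiter-Glo luminescence after 15 min RT.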
# [13] = qHTS of pediatric cancer cell lines to identify multiple opportunities for drug repurposing: Primary screen for BT-37 cells (AID 1347094); note: potency is the fitted concentration of half-maximal effect
# In short: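 Cells plated at 500-1,000/well in growth medium, compounds added after 5 h. MIPE tested at 11 points (from 0.78 nM), NPC at 8 points (from 0.59 nM). CellTiter-Glo luminescence after 48 h; concentration-response curves from primary screen.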
# [14] = qHTS of pediatric cancer cell lines to identify multiple opportunities for drug repurposing: Primary screen for DAOY cells (AID 1347090); note: nearly all actives have a fitted effect of over 55% in size; note: potency is the fitted concentration of half-maximal effect
# In short: as §2
# [15] = qHTS of pediatric cancer cell lines to identify multiple opportunities for drug repurposing: Primary screen for SK-N-MC cells (AID 1347093); note: potency is the fitted concentration of half-maximal effect
# In short: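 Metabolically active cells were quantified by ATP-dependent luminescence (CellTiter-Glo, 15 min at room temperature) following 48 h treatment. Cells had been plated at 500-1,000 per well and settled for 5 h beforehand.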
Compound,viability (% of control) [1] [%],Potency [2],Potency [3],Potency [4],Potency [5],Potency [6],Potency [7],Potency [8],Potency [9],Potency [10],Potency [11],Potency [12],Potency [13],Potency [14],Potency [15]
CC(C)OC(=O)[C@H](C)N[P@](=O)(OC[C@H]1O[C@@H](n2ccc(=O)[nH]c2=O)[C@](C)(F)[C@H]1O)Oc1ccccc1,88.9,inactive,inactive,inactive,inactive,inactive,inactive,inactive,inactive,inactive,inactive,inactive,inactive,–,–
COc1cc2c(Nc3ccc(Cl)c(Cl)c3F)ncnc2cc1OCC1C[C@@H]2CN(C)C[C@H]2C1,2.8,inactive,inactive,14.8 µM (active),10.5 µM (active),11.8 µM (active),13.2 µM (active),18.7 µM (active),inactive,–,7.43 µM (active),0.935 µM (active),24.3 µM (active),0.935 µM (active),2.96 µM (active)
Nc1nc(=O)n([C@H]2CSC(CO)O2)cc1F (some centres not stated),102,inactive,inactive,inactive,inactive,inactive,inactive,inactive,–,inactive,inactive,–,inactive,inactive,inactive
CN1C(C(=O)Nc2ccccn2)=C(O)c2sc(Cl)cc2S1(=O)=O,71.2,inactive,inactive,3.32 µM (active),3.72 µM (active),20.9 µM (active),5.26 µM (active),inactive,inactive,inactive,inactive,2.96 µM (active),–,–,4.69 µM (active)
COc1cc(OC)c(NC(=O)Nc2cc(C)on2)cc1Cl,80.9,inactive,inactive,inactive,inactive,inactive,inactive,inactive,–,inactive,inactive,inactive,inactive,inactive,–
C#C[C@]1(O)CC[C@@H]2[C@@H]3CCc4cc(O)ccc4[C@H]3CC[C@@]21C,11.2,inactive,inactive,18.7 µM (active),16.6 µM (active),20.9 µM (active),20.9 µM (active),11.8 µM (active),–,inactive,18.7 µM (active),–,–,14.8 µM (active),–
CCCCCCCCc1ccc(CCC(N)(CO)CO)cc1,3.28,inactive,inactive,23.5 µM (active),20.9 µM (active),20.9 µM (active),18.7 µM (active),23.5 µM (active),9.35 µM (active),–,14.8 µM (active),4.69 µM (active),21.7 µM (active),–,1.87 µM (active)
O=C(NCc1ccccc1)[C@H](Cc1ccccc1)NC(=O)[C@@H]1O[C@@H]1C(=O)NCCc1ccc(O)cc1,54.1,inactive,inactive,1.05 µM (active),1.05 µM (active),1.05 µM (active),1.18 µM (active),inactive,inactive,inactive,–,1.18 µM (active),–,–,23.5 µM (active)
c1cc(CN2CCCNCCNCCCNCC2)ccc1CN1CCCNCCNCCCNCC1,120,inactive,inactive,inactive,inactive,inactive,inactive,inactive,–,inactive,inactive,inactive,inactive,inactive,–
Oc1cc2c(cc1O)C1c3ccc(O)c(O)c3OCC1(O)C2 (configuration not stated),105,inactive,inactive,inactive,inactive,inactive,inactive,inactive,–,inactive,inactive,inactive,inactive,inactive,–
Cn1cc(-c2cnn3c(N)c(Br)c([C@H]4CCCNC4)nc23)cn1,14.4,inactive,inactive,0.332 µM (active),0.118 µM (active),0.148 µM (active),0.187 µM (active),inactive,0.833 µM (active),–,–,–,0.685 µM (active),–,0.0935 µM (active)
C#Cc1cccc(Nc2ncnc3cc(OCCOC)c(OCCO)cc23)c1,12.5,inactive,inactive,0.935 µM (active),18.7 µM (active),9.35 µM (active),8.33 µM (active),23.5 µM (active),inactive,–,5.26 µM (active),0.187 µM (active),6.85 µM (active),3.72 µM (active),–
